Screens as filed in PubChem BioAssay.
V-ATPase pH = regulators of yeast V-ATPase proton pumping, primary screen, pHLuorin cytosolic pH fluorescence; S. cerevisiae; 350,000 compounds, 0.37% hits; response, % at 10 µM; in the data active = response mostly above about 7.3%, no sharp cut-off; inactive = mostly below about 5.4%; note: actives read high
TIM10 inh = growth inhibitors of isogenic TIM10 control yeast, primary screen, counter-screen for tim10-1 yeast inhibitor project, luminescence, uHTS; AID 463195, 2010; S. cerevisiae TIM10 strain growth, BacTiter-Glo luminescence, 24 h; inhibition, % at 10 µM; 330,000 compounds, 1.4% hits;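 active = inhibition of 40% or more at the single tested concentration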;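 note: wild-type TIM10 isogenic control strain grown at permissive 25 °C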
PfHsp90 set2 = growth inhibition of PfHsp90-expressing yeast, primary screen, antimalarial PfHsp90 inhibitor project, S. cerevisiae, BacTiter-Glo luminescence, single point, set 2; BacTiter-Glo ATP, 48 h; yeast lacking PDR1 and PDR3 efflux regulators; inhibition, % at 9.4 µM; 310,000 compounds, 0.32% hits; AID 504621, 2011;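 active = every replicate shows inhibition above about 80%, whatever the replicate mean, limit read from the data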;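 note: 0% = DMSO neutral controls and 100% = 20 µM radicicol positive controls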
tim10-1 inh = growth inhibitors of tim10-1 mutant yeast, primary screen, luminescence, uHTS | S. cerevisiae tim10-1 ts strain growth, BacTiter-Glo, 24 h | inhibition, % at 20 µM | 330,000 compounds, 2.2% hits | AID 463190, 2010;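 active = inhibition of at least 40%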;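 note: mutant grown at 25 °C; 0% = DMSO wells with yeast and 100% = wells holding no yeast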
tim23-1 inh = growth inhibitors of tim23-1 mutant yeast, primary screen, luminescence, uHTS; S. cerevisiae tim23-1 growth, BacTiter-Glo luminescence, 24 h; inhibition, % at 20 µM; 330,000 compounds, 1.3% hits; AID 463212, 2010;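 active = growth inhibition of the mutant yeast at or above 50%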;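 note: temperature-sensitive mutant grown at 25 °C; plate controls were DMSO-treated mutant yeast for no effect and medium wells lacking yeast for full effect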
* = called active by the depositor; · = no result given; + = active, no number. Only some compounds are listed: those with a hit (about 3.7% of all), similar ones and a draw of the others.

SMILES	V-ATPase pH	TIM10 inh	PfHsp90 set2	tim10-1 inh	tim23-1 inh
O=C(/C=C/c1ccccc1)c1cc(Br)ccc(=O)c1O	16	-8	82*	-1	0
N/C(=N\OC(=O)c1ccc2c(c1)OCO2)c1ccncc1	0	-5	5	13	-1
CN(Cc1ccco1)S(=O)(=O)c1ccc(CN2C(=O)c3cccnc3C2=O)s1	13*	-5	5	27	23
Fc1ccc2c(c1)c1n[nH]c(=S)nc1n2CCc1ccccc1	0	27	-20	22	10
N#Cc1c(-c2ccc(F)cc2)noc1N	7	26	14	32	20
O=C(Nc1ccnn1C1CCN(Cc2cc(Cl)ccc2O)CC1)C1CC1	1	-2	-23	-7	-12
Cc1nc2cc(NC(=O)CS(=O)(=O)c3ccc(F)cc3)ccc2s1	-3	17	·	-2	14
CCN(CC)c1ccc(C(=C2C=CC(=[N+](CC)CC)C=C2)c2ccc(N(CC)CC)cc2)cc1	-2	·	136*	·	·
O=C(Nc1cc(Cl)cc2c1-c1ccc(Cl)cc1C2O)C(Cl)Cl (stereo unspecified)	-6	·	-5	·	·
CCN1/C(=C/c2ccc3ccccc3[n+]2CCCS(=O)(=O)[O-])C=Cc2cc(C)ccc21	-1	·	16	·	·
Nc1cc2c(cc1[N+](=O)[O-])-c1ccccc1C2=NO	3	·	128*	·	·
Cc1ccccc1Oc1cc(-n2ncc(Cl)c(Cl)c2=O)ncn1	4	·	97*	·	·
COc1ccc2nc(N3CCCCC3)c(/C=C3\SC(=S)NC3=O)cc2c1	1	22	13	22	28
CCn1c(=S)[nH]c2c(c1=O)C(C)(C)Cc1ccccc1-2	13*	·	-9	·	·
COc1ccc(C=CC(=O)c2ccc(OC)c(OC)c2O)cc1OC	0	·	23	·	·
CC1CCCCC12NC(=O)N(CC(=O)N1CCN(S(=O)(=O)c3ccc4c(c3)CCC4)CC1)C2=O (stereo unspecified)	25*	-2	·	-12	-11
CCN(C(=O)COc1ccccc1)c1nnc(-c2cccnc2)s1	26*	27	15	19	32
O=C(NC1Cc2ccccc2C1)c1cc(COc2ccc(F)cc2Cl)on1	3	1	-4	17	6
O=C(NCCOc1ccccc1)C1Nc2ccc(OC(F)(F)F)cc2C2C=CCC12 (stereo unspecified)	17*	13	11	7	15
O=C1C=CC(=O)N1CCCCCCCCCCN1C(=O)C=CC1=O	-1	·	107*	·	·
O=C(COC(=O)CN=C1NS(=O)(=O)c2ccccc21)Nc1ccccc1OC(F)F	15*	3	-12	10	-11
Cc1ccc(N2C(=O)C3C4C=CC(CNC(=S)N5CCN(c6ccccn6)CC5)(O4)C3C2=O)cc1 (stereo unspecified)	0	3	104*	16	2
O=C(CN1C(=O)c2ccc([N+](=O)[O-])cc2C1=O)NCC1CCCO1 (stereo unspecified)	0	18	2	-7	-3
COc1ccc(-c2nn(-c3ccccc3)cc2C(=O)N2CCN(S(=O)(=O)c3cccc(F)c3)CC2)cc1	-1	37	105*	21	15
CCCCCCCN1C2=NCCN2c2ccccc21	22*	2	7	-5	6
SMILES	V-ATPase pH	TIM10 inh	PfHsp90 set2	tim10-1 inh	tim23-1 inh
CC(=NNC(=S)Nc1cccc(Cl)c1)c1ccccn1	2	·	124*	·	·
CCOc1ccc2nc(CN3CCN(Cc4ccsc4)C(CCO)C3)ccc2c1 (stereo unspecified)	-5	5	3	2	13
CCn1c(CNc2ccc(Cl)cc2)nnc1SCc1ccc(C)cc1	0	-5	81*	-3	-5
Nc1nonc1-n1nnc(C(=O)N/N=C/c2ccco2)c1CSc1ccccc1	8	14	11	-2	9
O=Nc1c(O)c2ccccc2c2ccccc12	-3	·	111*	·	·
O=C(Nc1cc(Cl)ccc1-n1cncn1)c1ccc([N+](=O)[O-])s1	2	25	114*	34	47
COc1cc(N/C(N)=N/c2nc(C)cc(C)n2)cc(OC)c1	-1	5	3	-18	-10
COc1ccccc1NC(=O)CSc1nnc(CC(=O)Nc2ccccc2F)n1C	6	-2	12	3	15
Cc1ccc(CSc2nc3ccsc3c(=O)n2Cc2ccccn2)cc1	1	19	78*	-14	40
COc1ccc(OC)c(/C=C/c2[nH]c(=O)[nH]c(=O)c2[N+](=O)[O-])c1	4	2	20	-2	2
O=C(O)c1ccccc1NC(c1ccccc1)c1ccc2cccnc2c1O (stereo unspecified)	-4	·	121*	·	·
Oc1ccc(N=Nc2ccc3c(c2)OCCO3)c(O)c1	5	17	1	31	36
COc1ccc(OCC(=O)c2c(O)c3ccccc3oc2=O)cc1	16*	7	8	13	9
O=C(CNC(=O)c1ccccc1)OCc1cccc(Br)c1	4	-20	4	-23	0
COc1ccc(CCC(C)NC2C3CC4CC(C3)CC2C4)cc1 (stereo unspecified)	16*	·	2	·	·
NC(=S)N/N=C\c1ccc(-c2cccc(Cl)c2Cl)o1	-2	29	·	14	43
O=C(Nc1cccc(Cl)c1)O/N=C\c1ccncc1	2	8	30	-6	-1
CCc1cc(C(=O)NCC(c2ccc(OC)cc2)N2CCOCC2)sc1C (stereo unspecified)	4	-4	0	4	7
O=C(O)c1ccc(Sc2nnnn2-c2ccccc2)c([N+](=O)[O-])c1	-2	-16	3	14	18
N#Cc1ccc(OCC(=O)Nc2ccc(N3CCCC3)cc2)cc1	-2	3	-15	8	17
CC(C)CCNc1cc(=O)n(C)c(=O)n1C	-1	0	5	-5	9
O=C(COC(=O)CNC(=O)c1ccccc1F)Nc1ncc(Cl)cc1Cl	4	-4	11	2	6
COC(=O)N/N=C/c1cn(Cc2ccccc2Cl)c2ccccc12	9	3	-7	5	24
COc1ccc2c(c1)OC[C@H]1[C@H]2N2C(=O)c3cc(Cl)ccc3NC(=O)[C@@]2(C)[C@H]1c1ccccc1	2	21	+	33	38
